The whole screen tested about 69,000 compounds, of which about 950 (1.4%) showed an effect of 50% or more. Shown is part of a subset that was picked to be rich in strong results.
Tested on: Mycobacterium tuberculosis
Test: Cornell M. t heat shock assay; further: in the data most compounds retested in dose-response had high values
Assay type: functional, organism-based
Design: dose or concentration left out as unconfirmed

Row | SMILES | Percent Effect
1 | CCS(=O)(=O)Nc1ccc2c(c1)C1(CCOCC1)CN2C.O=C(O)C(F)(F)F | 36%
2 | O=C(NC[C@]12COC[C@H]1CN(C1CCOCC1)C2)c1ccco1.O=C(O)C(F)(F)F | -7.738%
3 | Cc1noc(C)c1CN1CCO[C@H]2CN(Cc3nccn3C)C[C@H]21.O=C(O)C(F)(F)F.O=C(O)C(F)(F)F | -6.105%
4 | O=C(O)C(F)(F)F.O=C1CC(c2ccccc2)C2(CCN(Cc3nccs3)CC2)N1 (configuration not stated) | -1.259%
5 | COc1cc(C(=O)Nc2c(C)noc2C)ccc1C | -2.052%
6 | Cc1nc(CN2CCCC(N(C)CCCc3ccccc3)C2)no1 (configuration not stated) | -1.488%
7 | Cc1cccc(Nc2cc(C)nc(C3CCN(C(C)C)C3)n2)n1.O=CO (configuration not stated) | -16.48%
8 | CCO[C@@H]1CC[C@H]2[C@H]1OCCN2CC1CCC1.O=C(O)C(F)(F)F | -27.51%
9 | CN1CC[C@H]2[C@H](C[C@@H](CN3CCCC3)N2c2nccs2)C1.O=C(O)C(F)(F)F.O=C(O)C(F)(F)F.O=C(O)C(F)(F)F | 17.76%
10 | CN(C)S(=O)(=O)N1CCC[C@]2(C[C@@H](Oc3ncccc3F)CO2)C1.O=C(O)C(F)(F)F | -8.336%
11 | COc1ccc(C[C@H]2CN(C(=O)c3ccc(C)nc3)CC[C@@H]2OC)cc1.O=C(O)C(F)(F)F | -2.913%
12 | CCN(CC)C(=O)c1nnsc1-c1ccc(Cl)cc1 | -12.37%
13 | Cc1nc2c(Nc3cccc(C#N)c3)nc(N)nc2n1C | 102.2%
14 | c1ccc(-c2nc(CNCCn3cccn3)cs2)nc1 | -25.33%
15 | Cc1cnn(CC2CN(CCCS(C)(=O)=O)CCO2)c1 (configuration not stated) | 7.266%
16 | Cc1cc(=O)[nH]c(-n2nc(-c3ccccc3)cc2N)n1 | 105.3%
17 | Cl.Cl.Clc1cccc(C[C@@H]2NCCC[C@@H]2Nc2cccc(Cl)c2)c1 | 105.7%
18 | O=C(NC1CC1)c1cnc(-c2noc3cc(N4CCCCC4)ccc23)s1 | -8.735%
19 | O=C(CSc1nnc(N2CCNCC2)s1)Nc1ccccc1.O=C(O)C(F)(F)F | -1.012%

Row | SMILES | Percent Effect
20 | CN1CCc2nc(C3CCCN(C(=O)CC4CCCCC4)C3)ncc2C1 (configuration not stated) | -14.45%
21 | O=C(c1cccnc1O)N1CCN(CCc2cccs2)CC1 | 3.025%
22 | COc1cc(COCC2CCN(Cc3cccnc3)CC2)cc(OC)c1.O=C(O)C(=O)O | -22.42%
23 | Cc1nc(N2CCC(O)(c3ccccc3)CC2)c2c(C)nn(C)c2n1 | 12.95%
24 | O=C(O)C(F)(F)F.O=C(O)C(F)(F)F.O=C(O)C(F)(F)F.c1ccc(CN2CCCC3(CCN(Cc4cccs4)C3)C2)nc1 (configuration not stated) | 0.0284%
25 | COCc1nc2cc(NCc3ccc(CO)o3)ccc2o1 | -21.34%
26 | Cn1cc(CN2CCCC23CCN(C(=O)c2ccccc2)CC3)cn1.O=C(O)C(F)(F)F | -27.87%
27 | Cc1cc(NCc2cccnc2)n2nc(C)cc2n1 | 1.456%
28 | O=C(O)C(F)(F)F.O=C(c1ccc(F)cc1)N1CC[C@H]2[C@H]1CCN2CC1CC1 | -18.24%
29 | CN1CCN(S(=O)(=O)c2ccccc2)Cc2cccnc21.O=C(O)C(F)(F)F | 19.11%
30 | O=C([C@H]1C[C@@H]2CN(c3ncc(F)cn3)C[C@H]1O2)N1CCOCC1 | 19.91%
31 | CC(=O)Nc1ccc(OCc2noc(C(=O)N3CCCCCC3)n2)cc1 | 51.07%
32 | Cc1nc(CNCC2CN(C)CCO2)cs1 (configuration not stated) | -7.018%
33 | O=C(O)C(F)(F)F.O=C(c1ccc[nH]1)N1CCc2c(COCC3CC3)cncc2C1 | -0.4009%
34 | Cc1cc(CCC(=O)Nc2nncs2)nc(C2CCCN2)n1.Cl (configuration not stated) | -11.36%
35 | CCCN1CCC(c2nc3ccc(-c4ccccc4)cn3n2)CC1.O=C(O)C(F)(F)F | -8.011%
36 | Cl.O=C(c1ccnc(C2CCNCC2)c1)N1CCCOCC1 | -3.625%
37 | CC(C)Oc1cccc(CN2CCC(C(C)N3CCOCC3)CC2)c1 (configuration not stated) | 91.46%
38 | O=C(Nc1c(N2CCCC2)cccc1N1CCCC1)c1cnsn1 | 3.548%

Row | SMILES | Percent Effect
39 | O=C(O)C(F)(F)F.O=C(c1ccco1)N1CCCC12CCN(c1ncccn1)CC2 | -4.902%
40 | CN1CC[C@@H]2OC[C@H](C(=O)N(C)Cc3ccccn3)C[C@@H]2C1.O=C(O)C(F)(F)F.O=C(O)C(F)(F)F | 42.17%
41 | Cc1ccc(C(=O)Nc2cn[nH]c2)cc1 | -8.204%
42 | O=c1cc(CN2CCCC2)nc2n1CCCN(CC1CCOCC1)C2 | -14.03%
43 | O=C(Nc1cccnc1-n1cc(Cl)cn1)C1CCCC1 | 16.14%
44 | CN(C)CC(=O)N1CCc2sc(C(=O)N3CCN(C)CC3)cc21 | 17.23%
45 | Cc1ncc(CN2CCc3c(nc(-c4ccccn4)[nH]c3=O)C2)n1C | 8.847%
46 | CCN1C(=O)CCC12CCCN(Cc1nccs1)CC2.O=C(O)C(F)(F)F (configuration not stated) | -119%
47 | C[C@@H]1CN(Cc2c[nH]c(CC3CCCC3)n2)CC[C@]1(C)O | -1.066%
48 | CN(C)C(=O)[C@@]12CCO[C@@H]1CCN(Cc1ccc3c(c1)OCO3)C2.O=C(O)C(F)(F)F | 4.753%
49 | COCC(=O)NCc1cc(=O)n2c(n1)CN(C)CCC2.O=C(O)C(F)(F)F | 2.895%
50 | COCc1nnc(C(=O)N(C)Cc2ccc(OC)cc2)o1 | 51.18%
51 | Cc1cc(C)n(C2CN(Cc3nc4cc(Cl)ccc4n3C)C2)n1 | 97.92%
52 | Cc1cccc(CN2CC3(CCN(C4CCOC4)CC3)OCC2=O)n1.O=C(O)C(F)(F)F.O=C(O)C(F)(F)F (configuration not stated) | -30.47%
53 | Cc1ccsc1CN(c1nc(CCN)nc2ccccc12)C1CC1 | 91.12%
54 | COc1ncc(-c2cc(NC3CCCC3)nc3[nH]ccc23)c(OC)n1 | 102%
55 | CNC(=O)[C@H]1C[C@@H]2CCN(Cc3ccncc3)C[C@H]2O1.O=C(O)C(F)(F)F.O=C(O)C(F)(F)F | -3.411%
56 | COCc1nc2cc(NCc3ccncc3)ccc2o1 | 47.84%
57 | CN(Cc1cccnc1)C1CC2(CCN(c3ccccn3)CC2)C1.O=C(O)C(F)(F)F.O=C(O)C(F)(F)F.O=C(O)C(F)(F)F | -2.81%

Reference: ChEMBL document CHEMBL3988442, “University of Dundee, Small-Polar-MMV Screening Library” (2021)
